# NS1 inh: inhibitors of influenza NS1 protein function; Potency, µM (highest dose often 46.1 µM), inactives show top-dose activity, positive = more growth; 270,000 compounds, 0.4% hits; AID 2326; calls by dose curve; note: potency is the fitted concentration of half-maximal effect; actives are rising curves; nearly all actives have a fitted effect of over 50% in size
#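 Growth recovery, yeast-based: influenza A NS1 expressed in S. cerevisiae causes slow growth, and suppressors are detected by OD600. The parent strain without NS1 is used as positive control.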
# FBPA Giardia inh: blocks Giardia fructose-bisphosphate aldolase activity | A8B2U2 | purified Giardia FBPA | Potency, µM (series often up to 59.6 µM), for inactives: at the top dose activity, negative = inhibition, most hits filed as inhibitors | 290,000 compounds, 0.71% hits; note: potency is the fitted concentration of half-maximal effect; % is set by controls: 0 for no effect and ±100 for the full control effect; nearly all actives have a fitted effect of over 55% in size
# Target sequence (A8B2U2 whole entry, looked up): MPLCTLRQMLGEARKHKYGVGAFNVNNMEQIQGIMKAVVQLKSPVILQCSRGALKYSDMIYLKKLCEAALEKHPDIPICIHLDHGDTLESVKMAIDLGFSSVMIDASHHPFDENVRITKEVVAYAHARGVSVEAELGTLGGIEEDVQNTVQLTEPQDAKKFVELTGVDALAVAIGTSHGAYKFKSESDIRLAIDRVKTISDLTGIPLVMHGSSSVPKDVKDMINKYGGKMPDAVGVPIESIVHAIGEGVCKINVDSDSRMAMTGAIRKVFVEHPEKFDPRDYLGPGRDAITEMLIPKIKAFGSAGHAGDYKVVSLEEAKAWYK
#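 40 nM FBPA preincubated 10 min at RT with compound (up to 57.5 uM final), then substrate plus GAPDH/TPI/NAD/arsenate coupling and diaphorase/resazurin added. Fluorescence read after 20 min at RT, 525/598 nm.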
# Pf growth 48h: P. falciparum growth inhibition at 48 hours (one generation). P. falciparum luciferase growth in erythrocytes, 48 h. Potency, µM (highest dose often 28.7 µM), without a hit: at the top dose activity change, negative = inhibition, actives largely listed as inhibitors. 310,000 compounds, 5.9% hits. AID 504832; note: potency is the fitted concentration of half-maximal effect; % is set by controls: 0 for no effect and ±100 for the full control effect
#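 Here the parasites carry a stable luciferase gene and grow inside erythrocytes in Albumax-based RPMI medium with compound for one erythrocytic cycle. Activity is scored as loss of luminescent signal.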
# Pf growth 96h: inhibits malaria parasite growth, 96 h; P. falciparum luciferase reporter growth, 96 h; Potency, µM (titrated, usually from 28.7 µM), for inactives: at the top dose activity change, negative = inhibition, usual class: inhibitors; 320,000 compounds, 6.9% hits; note: potency is the fitted concentration of half-maximal effect; % is set by controls: 0 for no effect and ±100 for the full control effect
#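 Delayed-death screen, second-generation endpoint: infected erythrocytes, 2% hematocrit, 0.05% parasitemia final; 96 hours at 37 C, 5% CO2; luciferase detection reagent; luminescence decrease equals reduced growth.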
# Cycloheximide cs: counter-screen for Shiga toxin inhibitors: cycloheximide protein synthesis inhibition; cell reporter, cycloheximide protein synthesis inhibition counterscreen; max response, %; 300,000 compounds, 12% hits; in the data active = max response mostly above about 13%, no sharp cut-off; inactive = mostly below about 14%; note: read at 38.3 µM for the half of the compounds with a filed dose; 0% is about no effect
# Shiga inhibitor: blocks Shiga toxin action in Vero cells. Vero cells, Shiga toxin protein synthesis inhibition reporter. inhibition, % at 38.7 µM. 290,000 compounds, 9.2% hits. AID 2315; in the data active = inhibition mostly above about 28%, no sharp cut-off; inactive = mostly below about 43%; note: 0% is about no effect
# Starred values were filed as active, the others as inactive; i = inactive; ? = inconclusive; . = no result given; [ ] = another dose, or the depositor's remark. The list is not random: actives were taken first. Their share in the collection is about 21%. Unless noted, calls come from the whole dose curve; as a rule, active = well fitted curve in the direction sought with a large enough effect; inconclusive = small, poorly fitted or top-dose-only effect, or another doubt; inactive = no such curve, though single readings can be large; an effect the other way counts as inactive or inconclusive.
SMILES,NS1 inh,FBPA Giardia inh,Pf growth 48h,Pf growth 96h,Cycloheximide cs,Shiga inhibitor
CCOC(=O)c1[nH]c2ccc(OC)cc2c1NC(=O)CN1CCC2(CC1)OCCO2,-8.1%,0.5%,-13.4%,.,5.0,-5.1
CCCCOC(=O)c1cc(=O)[nH]c2ccccc12,22.6%,1.7%,5.6%,11.7µM*,11.2*,12.0
Cc1ccc(N2CCN(C(=O)c3ccccc3F)CC2)c(C)c1,-51.5%,2.6%,-15.3%,3.29µM*,-2.3,-7.2
CC(C)c1ccc(-c2cc(C(=O)N3CCOCC3)c3cc(Br)ccc3n2)cc1,18.1%,.,?,-4.8%,5.4,8.6
O=C(CNC(=O)[C@@H]1Cc2ccccc2CN1)NCc1ccco1,6.7%,-27.2%,5.6%,43.6%,-5.9,-0.6
CN1CCOc2cc(S(=O)(=O)NCc3ccc(S(N)(=O)=O)cc3)ccc21,9.9%,.,1.5%,2.9%,-0.9,-2.5
COc1ccc(NS(=O)(=O)c2ccc3c(c2)NC(=O)CO3)c(OC)c1,4.2%,.,19.0%,-0.7%,11.3,-5.9
Cc1ccc(Nc2nc(-c3ccccc3)c(CC(=O)O)s2)cc1,.,-2.4%,66.7%,?,47.5*,82.3*
O=C(CSc1nc2ccccc2c(=O)n1-c1ccccc1)N1CCc2ccccc2C1,-31.7%,3.0%,?,2.62µM*,-0.6,-13.0
COc1ccc(CN2CCNC(=O)C2CC(=O)NC2Cc3ccccc3C2)c(OC)c1 (stereo not given),2.4%,-3.4%,16.0%,1.9%,-4.7,-8.2
COc1ccc(NC(=O)CNc2cc(C)ccc2C)cc1S(=O)(=O)N1CCOCC1,.,.,?,14.7µM*,.,.
O=C(O)CNCCc1ccccc1,-5.2%,.,.,.,.,.
Cn1c(=O)c(C(=O)Nc2ccccc2S(N)(=O)=O)c(O)c2ccccc21,-3.6%,-12.5%,19.8%,55.3%,13.0*,22.2
CCOC(=O)[C@H]1[C@H]2COc3ccc(Cl)cc3[C@@H]2N2C(=O)CN(Cc3ccc(C)cc3)C(=O)[C@@]12C,.,.,11.7µM*,?,.,.
NCCCCCCCCCCN,-5.9%,-0.9%,.,.,.,.
COc1cc2c(c3oc4cccc(O)c4c(=O)c13)C1C=CO[C@@H]1O2 (stereo not given in full),.,-8.9%,.,.,-13.7,-7.7
CCCCCCN(C(=O)CCCCCN1C(=O)NC(c2ccc(-c3ccccc3)cc2)C(C(=O)OCc2ccccc2)=C1C)C(C(=O)NCCCC)c1ccccn1 (stereo not given),-13.4%,-8.0%,2.94µM*,2.33µM*,-3.3,-5.0
COC(=O)/C(C#N)=C/c1c(N2CCN(Cc3ccc4c(c3)OCO4)CC2)nc2c(C)cccn2c1=O,3.2%,1.8%,?,?,-1.6,19.2
CCOC(=O)c1nc(C)sc1-c1ccnn1S(=O)(=O)c1ccc(Cl)cc1Cl,-4.0%,-29.4%,7.6%,4.2%,28.9*,35.6
CC(c1ccon1)N(C)C(=O)CCc1nnc(Cc2ccc(-c3ccccc3)cc2)o1 (stereo not given),-1.5%,10.4%,?,25.7%,16.5*,39.9
Cc1cccn2c(=O)c(C=C(C#N)C#N)c(N3CCN(C)CC3)nc12,8.7%,-3.0%,-3.3%,7.38µM*,0.9,13.8
CN(Cc1cn(Cc2ccccc2)nc1-c1ccc2c(c1)OCO2)Cc1nccn1C,-1.0%,1.6%,?,14.7µM*,7.4,-8.0
Cc1cc(C(=O)COC(=O)C23CC4CC(CC(O)(C4)C2)C3)c(C)n1-c1c(C)n(C)n(-c2ccccc2)c1=O,.,3.9%,-0.4%,-0.1%,-2.4,-10.8
COc1ccc(NC(=O)NNC(=O)CCc2ccc(O)c(O)c2)cc1OC,-6.4%,-6.8%,?,-9.2%,-2.7,-3.7
COc1ccc(CN2CCN(C(=O)c3ccco3)CC2)cc1OCc1ccccc1,-3.4%,-9.8%,?,0.0928µM*,-1.1,-3.6
SMILES,NS1 inh,FBPA Giardia inh,Pf growth 48h,Pf growth 96h,Cycloheximide cs,Shiga inhibitor
CC1=Nc2ccccc2/C1=C\c1sc(Nc2ccc(C)cc2)nc1O,1.7%,2.5%,?,6.57µM*,-0.6,13.5
CC(C)Oc1ccc(CNC(=O)c2cc(S(=O)(=O)N3CCOCC3)cn2C)cc1,2.7%,13.7%,11.0%,?,-3.3,-3.7
CCOC(=O)Cc1csc(NC(=O)c2sc3nc4ccc(CC)cc4cc3c2N)n1,27.4%,-3.2%,133.4%,35.5%,23.7*,81.2*
O=C(O)CSc1nnc(-c2ccc(Cl)cc2)n1-c1ccccc1,23.0%,18.7%,37.0%,9.28µM*,0.8,-15.4
Cc1ccc(SCC(=O)Nc2ccccc2N2CCOCC2)cc1,-38.6%,.,-11.8%,?,4.3,4.0
Cc1cc(OCCCC(=O)NC2=NCCS2)ccc1Cl,-6.1%,7.4%,5.2%,.,16.1,-13.8
Cc1ccc(-n2nc3c(=O)n(CC(=O)NC(C)CCc4ccccc4)nc(C)c3c2C)cc1 (stereo not given),8.8%,4.8%,0.6%,?,-2.3,5.7
CCOC(=O)c1[nH]c2ccc(OC)cc2c1NC(=O)CN1CCc2ccccc2C1,-74.3%,-5.3%,?,11.7µM*,1.3,-14.7
Cc1ccc(OCC(=O)Nc2ccc3c(c2)OCCO3)cc1C,.,-4.0%,236.9%,?,31.5*,178.5*
OC(CN1CCN(c2ccccn2)CC1)Cn1c2ccc(Cl)cc2c2cc(Cl)ccc21 (stereo not given),-124.4%,-4.1%,1.65µM*,.,2.4,31.9
CN1CCN(c2oc(-c3ccccc3F)nc2S(=O)(=O)c2ccc(Cl)cc2)CC1,-10.8%,.,-13.2%,0.0%,-2.2,-4.6
CC/C=C\C[C@H]1C(=O)CC[C@@H]1CC(=O)O,.,-1.1%,.,.,.,.
O=C(CN1CCSC1=NCc1ccccc1)c1ccc(Cl)c(Cl)c1,10.2%,4.6%,?,9.28µM*,-1.9,-7.9
CC(=O)Nc1cc(C)c2nc(NC(C)=O)sc2c1,7.6%,0.5%,190.6%,59.5%,29.9*,60.1*
Cc1ccccc1CNC(=O)C1CCN(c2nnc(N3CCCC3=O)s2)CC1,10.0%,8.5%,2.2%,49.2%,-1.0,-2.7
CCOC(=O)C(NC(=O)NCc1ccc(OC)cc1)(OCC)C(F)(F)F (stereo not given),-4.7%,9.9%,-7.4%,9.28µM*,-2.4,-6.4
CCc1noc(C)c1C(=O)N(C)CC(=O)Nc1cccc(OC)c1,.,.,-4.4%,10.8%,.,.
O=c1c(-c2ccccc2)n[nH]c2ccccc12,-143.4%,1.4%,26.4%,.,73.6*,72.1*
CCCCNC(=O)c1nn2cc(Br)cnc2c1Br,.,1.7%,29.7%,?,23.1*,22.2
COC(=O)c1ccc(C(NC(=O)OCc2ccccc2)/C(C)=C/[C@@H](C)C(=O)NC2CCCCC2)cc1 (stereo not given in full),.,-5.9%,.,.,.,.
Cc1cc(C(=O)COC(=O)C2CCN(C(=O)c3ccc(Cl)cc3)CC2)c(C)n1CC1CCCO1 (stereo not given),.,3.0%,-3.8%,-18.0%,66.1*,99.9*
COc1ccc(C(=O)COC(=O)c2cccnc2SC)cc1,0.8%,-3.4%,34.4%[5.75 µM],?,30.3*,48.1
CCOC(=O)c1c(C)n(C)c2cc(Br)c(C(=O)OC)cc12,-17.8%,-9.5%,18.5%,4.1%,1.6,-6.1
